Data taken from PubChem BioAssay (NCI).
The panel holds about 79,000 compounds, 15% with a hit somewhere; the sample as a whole holds those more often. Calls of active or inactive are those of the source. Rule as the data show it: active = growth inhibition above about 70%; inactive = the rest.

Key:
[1] = NCI Yeast Anticancer Drug Screen. Data for the rad50 strain (AID 155);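 also: 0% = growth of vehicle-only cultures of the same strain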; details: S. cerevisiae rad50 strain growth inhibition, stronger effect = higher value
Procedure, shortened: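 Inhibition values express reduced yeast growth in compound-treated cultures relative to vehicle-treated controls.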

[2] = NCI Yeast Anticancer Drug Screen. Data for the mec2-1 strain (AID 157); details: S. cerevisiae mec2-1 strain, stronger effect = higher value
Procedure, shortened: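 Test agents were screened against the mec2-1 yeast strain, with defined DNA repair or cell cycle alteration. Growth was scored as inhibition against vehicle-only controls.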

[3] = NCI Yeast Anticancer Drug Screen. Data for the sgs1 mgt1 strain (AID 161);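 also: 0% = growth of cultures given vehicle only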; details: S. cerevisiae sgs1 mgt1 strain, stronger effect = higher value
Procedure, shortened: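 Inhibition of yeast growth, normalised to vehicle-treated controls, is reported for a strain bearing genetic alterations in DNA damage repair.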

[4] = NCI Yeast Anticancer Drug Screen. Data for the cln2 rad14 strain (AID 165);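 also: 0% = growth equal to vehicle treated cultures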; details: S. cerevisiae cln2 rad14 strain, stronger effect = higher value
Procedure, shortened: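 Growth of compound-exposed yeast (cln2 rad14 genotype) measured and expressed as inhibition relative to vehicle.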

[5] = NCI Yeast Anticancer Drug Screen. Data for the bub3 strain (AID 167); details: S. cerevisiae bub3 mutant strain, stronger effect = higher value
Procedure, shortened: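 Steps: expose the mutant yeast strain to compound; grow alongside vehicle-treated cultures; measure growth; express inhibition against the vehicle cultures.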

[6] = NCI Yeast Anticancer Drug Screen. Data for the mlh1 rad18 strain (AID 175); details: S. cerevisiae mlh1 rad18 strain growth inhibition, stronger effect = higher value
Procedure, shortened: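 In this whole-cell yeast screen, a strain with altered DNA damage repair is challenged with compound, and its growth is measured against matched vehicle-treated controls.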

[7] = at 5.0 µM (retest, dose inferred, filed as 0.5)
[8] = at 50.0 µM (retest, dose inferred, filed as 5.0)

Measured: growth inhibition

O=C(NO)Nc1nc(Cl)c(Cl)nc1Cl
inactive: [1]; [7] 16% | [2]; [7] 18% | [3]; [7] 30% | [4]; [7] 2% | [5]; [7] 6% | [6]; [7] 20%
active: [1]; [8] 97% | [1]; at 50.0 µM 90% | [2]; [8] 99% | [2]; at 50.0 µM 92.7% | [3]; [8] 99% | [3]; at 50.0 µM 90.2% | [4]; [8] 99% | [4]; at 50.0 µM 83.5% | [5]; [8] 98% | [5]; at 50.0 µM 90.3% | [6]; [8] 99% | [6]; at 50.0 µM 90.3%

COC(=O)c1ccc(NCC2=C(Br)C(=O)C=CC2=O)cc1Cl
active: [1]; [8] 98% | [1]; at 50.0 µM 89.4% | [2]; [8] 98% | [2]; at 50.0 µM 77.6% | [3]; [8] 98% | [3]; at 50.0 µM 92.3% | [4]; [8] 98% | [4]; at 50.0 µM 88.8% | [5]; [8] 98% | [5]; at 50.0 µM 90.8% | [6]; [8] 97% | [6]; at 50.0 µM 89.7%
inactive: [1]; [7] 43% | [2]; [7] 35% | [3]; [7] 35% | [4]; [7] 43% | [5]; [7] 44% | [6]; [7] 37%

Cc1ccc2c(c1)nc1n2C(N)=Nc2ccccc2S1
inactive: [1]; [7] 14% | [1]; [8] 47% | [1]; at 50.0 µM 65.5% | [2]; [7] -14% | [2]; [8] 28% | [2]; at 50.0 µM 45.3% | [3]; [7] -5% | [3]; [8] 45% | [3]; at 50.0 µM 68.6% | [4]; [7] -10% | [4]; [8] 17% | [4]; at 50.0 µM 37.8% | [5]; [7] -16% | [5]; [8] 47% | [6]; [7] 0% | [6]; [8] 40% | [6]; at 50.0 µM 57.2%
active: [5]; at 50.0 µM 75.2%

O=C(Nc1ccccc1)OCCN=C1c2ccccc2CCc2ccccc21
active: [1]; [8] 95% | [2]; [8] 96% | [2]; at 50.0 µM 76.2% | [3]; [8] 95% | [3]; at 50.0 µM 81.7% | [4]; [8] 94% | [4]; at 50.0 µM 84% | [5]; [8] 96% | [5]; at 50.0 µM 83.9%
inactive: [1]; [7] 4% | [1]; at 50.0 µM 66.1% | [2]; [7] -35% | [3]; [7] -27% | [4]; [7] -30% | [5]; [7] -30%

O=C(Nc1ccccc1[N+](=O)[O-])/C(=N/Nc1cccc(Cl)c1)c1c(O)c2ccccc2oc1=O
active: [1]; at 50.0 µM 87.1% | [2]; at 50.0 µM 79.5% | [3]; at 50.0 µM 89.5% | [5]; at 50.0 µM 78.8% | [6]; at 50.0 µM 70%
inactive: [1]; [7] 29% | [1]; [8] 29% | [2]; [7] 36% | [2]; [8] 36% | [3]; [7] 35% | [3]; [8] 35% | [4]; [7] 11% | [4]; [8] 11% | [4]; at 50.0 µM 43.2% | [5]; [7] 27% | [5]; [8] 27% | [6]; [7] 44% | [6]; [8] 44%

CC(=O)Oc1ccc(C)c(C(C)C(Cl)(Cl)Cl)c1 (stereo unspecified)
inactive: [1]; [7] 0% | [1]; [8] 30% | [1]; at 50.0 µM 65% | [2]; [7] -5% | [2]; [8] 50% | [2]; at 50.0 µM 42.8% | [3]; [7] 12% | [3]; [8] 26% | [3]; at 50.0 µM 58.3% | [4]; [7] 8% | [4]; [8] 13% | [4]; at 50.0 µM 52.5% | [5]; [7] -6% | [5]; [8] 4% | [5]; at 50.0 µM 60% | [6]; [7] 0% | [6]; [8] 27%
active: [6]; at 50.0 µM 81.2%

O=C1CC(c2ccccc2)C(c2ccccc2)CO1 (stereo unspecified)
inactive: [2]; [7] 35% | [3]; [7] 52% | [4]; [7] 13% | [5]; [7] 56%
active: [1]; [7] 85% | [1]; [8] 99% | [1]; at 50.0 µM 84.9% | [2]; [8] 99% | [2]; at 50.0 µM 92.7% | [3]; [8] 98% | [3]; at 50.0 µM 91.5% | [4]; [8] 98% | [4]; at 50.0 µM 93.8% | [5]; [8] 97% | [5]; at 50.0 µM 94%

CCCCCCCCCCCCNCC#N
inactive: [1]; [7] 8% | [1]; [8] 18% | [2]; [7] 11% | [2]; [8] 10% | [3]; [7] -2% | [3]; [8] 17% | [4]; [7] 0% | [4]; [8] 15% | [4]; at 50.0 µM 48.4% | [5]; [7] 4% | [5]; [8] 52%
active: [1]; at 50.0 µM 89.9% | [2]; at 50.0 µM 72.2% | [3]; at 50.0 µM 85.1% | [5]; at 50.0 µM 83.5%

CC(C)(C)c1ccc(O)c(O)c1
active: [3]; at 50.0 µM 79.8% | [6]; [8] 75% | [6]; at 50.0 µM 81.2%
inactive: [1]; [7] 2% | [1]; [8] 56% | [1]; at 50.0 µM 63.4% | [2]; [7] 10% | [2]; [8] 51% | [2]; at 50.0 µM 61.6% | [3]; [7] 11% | [3]; [8] 54% | [4]; [7] -1% | [4]; [8] 16% | [4]; at 50.0 µM -8.95% | [5]; [7] -3% | [5]; [8] 23% | [5]; at 50.0 µM 37.6% | [6]; [7] 10%

O=[N+]([O-])c1ccc(CN2CCN(c3nccs3)CC2)cc1
inactive: [1]; [7] 5% | [1]; [8] 22% | [2]; [7] -3% | [2]; [8] 11% | [2]; at 50.0 µM 51% | [3]; [7] 1% | [3]; [8] 61% | [4]; [7] -1% | [4]; [8] 29% | [4]; at 50.0 µM 34.5% | [5]; [7] -1% | [5]; [8] 38% | [5]; at 50.0 µM 66.6% | [6]; [7] 3% | [6]; [8] 46% | [6]; at 50.0 µM 66.2%
active: [1]; at 50.0 µM 76.8% | [3]; at 50.0 µM 77.8%
